# According to the supplement of paper PMC10681739:
# Tests used:
# [1] = target: T1, ETS1 (UniProt P14921); assay: ETS1 binding intensity (PBM fluorescence), ETS1 alone (arbitrary fluorescence units); higher = stronger binding; settings: ETS1 concentration 1 nM; RUNX1 concentration 0 nM
# T1 sequence: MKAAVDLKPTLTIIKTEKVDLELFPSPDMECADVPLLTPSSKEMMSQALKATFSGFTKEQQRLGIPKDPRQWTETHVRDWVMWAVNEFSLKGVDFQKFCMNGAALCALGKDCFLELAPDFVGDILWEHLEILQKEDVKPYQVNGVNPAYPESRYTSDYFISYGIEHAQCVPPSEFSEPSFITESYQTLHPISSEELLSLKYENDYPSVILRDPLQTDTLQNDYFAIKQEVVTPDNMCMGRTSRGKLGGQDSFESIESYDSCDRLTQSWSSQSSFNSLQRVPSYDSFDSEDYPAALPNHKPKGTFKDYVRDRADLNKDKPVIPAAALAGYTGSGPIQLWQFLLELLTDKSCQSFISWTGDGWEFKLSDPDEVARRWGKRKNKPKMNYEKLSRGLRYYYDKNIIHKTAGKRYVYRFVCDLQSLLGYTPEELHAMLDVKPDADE
# [2] = target: RUNX1 (UniProt Q01196); assay: RUNX1 binding intensity (PBM fluorescence), RUNX1 alone (arbitrary fluorescence units); higher = stronger binding; settings: RUNX1 concentration 2 nM; ETS1 concentration 0 nM
# Method: (§1)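 Cooperative gcPBM on 36-bp genomic probes with neighbouring ETS1 and RUNX1 sites. Recombinant human RUNX1 (2 nM) was incubated alone or with ETS1 (25 nM) and detected with anti-RUNX1 antibody plus Alexa488 secondary. Values are medians over 4 replicate spots; the RUNX1+ETS1 data were normalised to the RUNX1-only data. The probes sit in constant array flanks that are not printed.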
# [3] = target: T1, ETS1; assay: ETS1 binding intensity (PBM fluorescence) in presence of RUNX1, normalised to ETS1-only experiment (arbitrary fluorescence units); higher = stronger binding; settings: ETS1 concentration 1 nM; RUNX1 concentration 25 nM
# [4] = target: RUNX1 (UniProt Q01196); assay: RUNX1 binding intensity (PBM fluorescence) in presence of ETS1, normalised to RUNX1-only experiment (arbitrary fluorescence units); higher = stronger binding; settings: RUNX1 concentration 2 nM; ETS1 concentration 25 nM
# Method: as §1
# 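Wherever RUNX1 binding intensity (PBM fluorescence) in presence of ETS1, normalised to RUNX1-only experiment is given: Full-length recombinant human ETS1 or RUNX1 bound to double-stranded 36-bp genomic probes on microarrays, detected by protein-specific primary antibody and Alexa488 secondary, spot fluorescence as median of four replicate spots.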
# 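Wherever RUNX1 binding intensity (PBM fluorescence), RUNX1 alone is given: Full-length recombinant human RUNX1 bound to double-stranded 36-bp genomic probes on a high-density microarray, scored as Alexa488 fluorescence per spot via anti-RUNX1 antibody, median of four replicate spots.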
# RUNX1, sequence (Q01196 whole entry): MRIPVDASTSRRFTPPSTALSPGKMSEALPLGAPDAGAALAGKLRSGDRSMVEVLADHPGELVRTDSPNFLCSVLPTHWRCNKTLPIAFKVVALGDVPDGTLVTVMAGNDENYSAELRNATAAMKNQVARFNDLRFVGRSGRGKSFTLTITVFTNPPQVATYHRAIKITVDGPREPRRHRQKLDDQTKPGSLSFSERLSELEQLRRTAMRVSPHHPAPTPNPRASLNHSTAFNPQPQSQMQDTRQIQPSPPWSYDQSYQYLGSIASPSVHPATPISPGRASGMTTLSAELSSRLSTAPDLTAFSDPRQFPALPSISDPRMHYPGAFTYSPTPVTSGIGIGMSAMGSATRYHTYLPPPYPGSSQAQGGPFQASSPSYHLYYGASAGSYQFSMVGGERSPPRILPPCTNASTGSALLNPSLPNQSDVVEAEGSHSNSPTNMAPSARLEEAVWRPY
Sequence,ETS1 binding intensity [1],RUNX1 binding intensity [2],ETS1 binding intensity [3],RUNX1 binding intensity [4]
GTGCCGGCGGCCGGATGTGGGCGGGGCCACGGGGAG,8590,753,16200,4170
CCAAGTGTAAAACGGAAGCTCAACCACGAATCTTAC,1510,800,2960,1100
GGTTCATTTCCTTTTCCTCCTTGTGGTATAAAAGAG,697,1210,985,2890
GACAGCAACTCCACTTCCTGTGGGCGAGGGCCCTGT,1850,835,2270,1790
TGGCTTGTTTCCGGTTCCTCTGTGGCGCCGTTCTCG,3480,938,2820,2890
GGTCCGGAAACGATTCTGGACCTGCGGGTATATCCA,1050,776,1350,1070
GAAGCGGAAGTCGCTGAGGGGTGGTGAAGCGGTTGG,1930,710,2420,1010
CCCCACCCAGACAGGAAACTGTGGCTTCTATCAGAT,3020,820,4660,1550
GTTAGAGGAAGAGGAAGCGGTCAAGAGATCGTCACA,956,766,1280,1810
TGACAGACCCGGAAATAAGAGGAGACCACACACTTG,1900,894,2660,1410
CCACCACTCTAAGCAGGATGCGGTGCGACCCAAGAG,1390,815,2470,972
CAGTGCCAGCCGGAACTTGTGGTTCGGACCGTGGGT,882,1040,2100,1420
TATTCAGGCTTCCGGGTGATGTTTGTGGCCACCCGG,3800,671,5020,1510
TTATTTCCTCTTTTTTTTTTTTTTTTTGGTTTTGCT,483,1960,440,4230
GTTTACAGGGGACAGGAAATGTGGGTGAACTCAGCC,6160,745,4710,975
CCGTGGAAGGAAACGCTGCCAACCGCAACAGAAATG,479,1700,2770,3550
TGCAGTCTCAACTTCCTGCGGTCAAGTGATCCTTCA,654,3750,1410,6540
CTACAAACGGCTTCCTCCTGCCTAACCACAACCTCA,455,3280,1130,5340
GTGAGTCACTTCCTGACCATGTGGGTTTTTGGTACG,568,823,937,2090
TTTGTAAGAGGAGGAAGTGGTTTGTAAGAGGAGAAA,2180,835,3260,1270

Sequence,ETS1 binding intensity [1],RUNX1 binding intensity [2],ETS1 binding intensity [3],RUNX1 binding intensity [4]
GCCCCTAAACCGGATGCGGCAGCCACCGCGGACCCC,9010,1290,16600,3550
GCGCCCGGAAGGAAGGCTGGGGTAGGTTGTGGTTTC,476,830,2740,1140
ATCCCACTATAGGAAGCTTCTCTGTGGTTTTGAGCC,369,1370,1640,1910
CGAGGGAGCCGGAAAGATGGTGGTTACCAGATCTGC,608,766,992,926
GCAGAAGGATTTCCTGTTTCAGGCAACCACAGCGAC,1630,773,2450,1510
TGGAAGAGGGCAGGAAGTGTTGTGGTCACTCCCACC,4450,856,28900,1530
GCCAGCGGGGCTTCCGGCCCCGCAGGCAGAAGTCGA,1460,646,1290,1260
TATGTGTTTTAGGCAGGATGTGGGTTTTAGTCTTTC,8060,840,36400,2200
GTTCTTCCACGTCCGCGTTACCCACAACGGCAGTGG,564,1020,606,1090
GCTAAGAGCAGGAAATGATCTGGGAACCACCATCAC,2690,719,3070,918
CCCCTGCCCCTTCCTGGAAGGCTGCGGTGTAACACC,435,978,704,1780
GAGTCGCTTCCGCTCCCGCCCCGCTCTGTGGCGTAG,1180,748,1330,1980
GCTCCTGGCCCGCACTTCCGACCACACACTGGGGAC,557,1180,592,1610
TTCTGTAGCTTAGGATGTGGGTTTCTTTGTTTCTGA,452,926,1020,1030
GCCATTAAAGCAGCTTCCTGTGGGCGCGGCGCAGGA,888,753,867,1010
AACTTCCTCCGCGCGGGGCCACTGCTACCACAAAGG,373,1070,588,2540
GTTCCTAGGCAGGCAGGATGTGGCTATAAGCTACAT,4700,819,6220,1150
GGATGAACAGGAAGCTAAAGTAAATACCACAGTGAC,1710,764,3860,1190
GCTGGGGCAGGAAGCTTCTAGGCCACAGACAGGACG,1190,711,1360,865
